The list is not random: actives were taken first. Their share in the collection is about 19%.
HT1080NT lethal = qHTS for induction of synthetic lethality in tumor cells producing 2HG: qHTS for the HT-1080-NT fibrosarcoma cell line | HT-1080-NT fibrosarcoma viability, CellTiter-Glo ATP luminescence, 48 h | Potency, µM (highest dose often 46.1 µM), actives largely listed as cytotoxic | 360,000 tested, 1.6% active | AID 686970, 2013;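 also: NT is the 2HG producing partner of a matched IDH1 knockdown line; nearly all actives have a fitted effect of over 55% in size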
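Viability of the 2HG-overproducing fibrosarcoma line after 48 hours of compound exposure at 37 degrees C was determined by luminescence with CellTiter-Glo, and concentration-effect curves were then fitted and categorized.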
HT1080 IDH1KD tx = qHTS for induction of synthetic lethality in tumor cells producing 2HG: qHTS for the HT-1080-IDH1KD cell line | HT-1080 IDH1 knockdown viability, ATP luminescence, 48 h | Potency, µM (series often up to 46.1 µM), hits mostly cytotoxic | 360,000 tested, 2% active | AID 686971, 2013
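In this qHTS, HT-1080 cells depleted of IDH1 are exposed for 48 h at 37 °C to compound titrations. Toxicity is scored from CellTiter-Glo luminescence, with DMSO as full viability and medium alone as none.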
DT40 TDP1 no CPT = qHTS for Inhibitors of human tyrosyl-DNA phosphodiesterase 1 (TDP1): qHTS in cells in absence of CPT; DT40 Tdp1-/- hTDP1 cells, no CPT, ATP luminescence, 48 h; Potency, µM (series often up to 46.2 µM), most hits filed as inhibitors; 420,000 tested, 15% active; AID 686978, 2013; also: nearly all actives have a fitted effect of over 55% in size
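Growth kinetics read by CellTiter-Glo luminescence after ≥48 hr at 37 °C. Cells: DT40 Tdp1-/- stably carrying human TDP1, 400 per well, compound exposure in the absence of CPT (DMSO vehicle).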
KB-V1 cytotox = qHTS assay for MDR1-selective chemotherapeutics: Primary screen using the drug-selected MDR subline cells KB-V1; KB-V1 MDR cells viability, CellTiter-Glo, 72 h; Potency, µM (titrated, usually from 46.1 µM), hits mostly cytotoxic; 400,000 tested, 3.4% active; also: nearly all actives have a fitted effect of over 60% in size
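qHTS viability screen in drug-selected KB-V1 MDR cells: 72 h compound treatment at 37 degrees C, ATP luminescence end point.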
DT40 TDP1 CPT = qHTS for Inhibitors of human tyrosyl-DNA phosphodiesterase 1 (TDP1): qHTS in cells in presence of CPT; 420,000 tested, 12% active; Potency, µM (titrated, usually from 46.2 µM), hits mostly inhibitors; chicken DT40 Tdp1-/-;hTDP1 cells + 20 nM CPT, ATP luminescence, 48 h; also: nearly all actives have a fitted effect of over 55% in size
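Cell growth measured by CellTiter-Glo luminescence after a minimum 48 h, 37 C compound exposure with 20 nM CPT in Tdp1-knockout DT40 cells stably expressing hTDP1, seeded 400/well; qHTS titration format.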
KB-3-1 tox = qHTS assay for MDR1-selective chemotherapeutics: Primary screen using the parental adenocarcinoma cell KB-3-1. Potency, µM (highest dose often 46.1 µM), hits mostly cytotoxic. KB-3-1 viability, CellTiter-Glo ATP luminescence, 72 h. AID 1347075, 2019. 400,000 tested, 1.4% active; also: nearly all actives have a fitted effect of over 60% in size
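72 h, 37 °C compound treatment of KB-3-1 parental cells; CellTiter-Glo added, 10 min, luminescence read. Data corrected against DMSO-only plates and normalized before curve fitting.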
Numbers stand for hits; n = inactive; u = inconclusive; x = no result given; [ ] = dose if it differs, or a comment. Calls follow the shape of the dose curve; as a rule, active = well fitted curve in the direction sought with a large enough effect; inconclusive = small, poorly fitted or top-dose-only effect, or another doubt; inactive = no such curve, though single readings can be large; an effect the other way counts as inactive or inconclusive.

SMILES	HT1080NT lethal	HT1080 IDH1KD tx	DT40 TDP1 no CPT	KB-V1 cytotox	DT40 TDP1 CPT	KB-3-1 tox
Cc1cc(Cl)ccc1NC(=O)CS(=O)(=O)c1cccc2nsnc12	x	x	u	u	u	n
COc1ccc(C#Cc2c(-c3ccc(OC)cc3)oc3ccc(-c4ccc(OC)cc4)cc23)cc1	n	n	n	n	n	n
CCOc1ccc(S(=O)(=O)NCc2ccncc2)cc1NC(=O)c1ccccc1	3.7µM	23µM	1.2µM	u	3.7µM	0.58µM
Cc1cccc(OC(C)C(=O)Nc2ccccc2C(=O)N2CCCCC2)c1 (configuration not stated)	n	n	13µM	n	u	n
Cn1c(CNc2ccc(Cl)cc2)nc2ccccc21	n	n[9.24 µM]	u	20.6µM	16.4µM	n
CCC(=O)Nc1ccc(C(=O)COC(=O)Cc2ccsc2)cc1	n[9.24 µM]	n	n	n	n	n
COC(=O)CN1C(=O)CSc2ccc(S(=O)(=O)Nc3cccc(C)c3)cc21	x	x	23µM	x	u	x
CC(C)(C)OC(=O)C[C@@H]1C/C=C\C[C@@H](CC(=O)N[C@@H](CO)Cc2ccccc2)C(=O)NC[C@@H](c2ccccc2)OC1=O	n	n	u	u	23µM	n
CCN1CCN(Cc2ccc(NC(=O)c3ccc(C)c(NC(=O)c4cc(-c5ccc(Br)cc5)n[nH]4)c3)cc2C(F)(F)F)CC1	n	n	u	u	u	u
N#Cc1ccc(CN2CC3(CCN(C(=O)c4cnccn4)CC3)C2)cc1	x	x	n	x	n	x
CCC(Cc1ccccc1)NC(=O)CN1C(=O)COc2ccc(S(=O)(=O)N3CCCCCC3)cc21 (configuration not stated)	x	x	u	n	u	n
COc1ccc(Nc2nc(-c3cccs3)cs2)cc1	n	n	23µM	n	21µM	n
CN(C)CCCN(C(=O)c1ccc2ccccc2c1)c1nc2cc3c(cc2s1)OCO3	u	u	u	n	21µM	n
OC[C@@H]1CN(Cc2ccncc2)C[C@H](n2cnc3c(N4CCOCC4)ncnc32)O1	n	n	u	n	u	n
Cc1ccc(NC(=O)CN2C(=O)CCn3nc(-c4cccn4C)cc32)c(Cl)c1	x	x	u	n	u	n
Cc1ccc2[nH]c(CSc3nnc(NC(=O)COc4ccccc4F)s3)cc(=O)c2c1	x	x	u	n	u	n
Fc1cccc(Cl)c1C1SCc2nc3ccccc3n21 (configuration not stated)	u	u	15µM	23µM	16µM	23µM
COc1ccccc1CNc1nc2cc(-c3ccc(OC)c(OC)c3)sc2c(=O)n1C	n	n	16µM	9.2µM	23µM	u
c1ccc(-c2csc(Nc3ccccn3)n2)cc1	n	n	u	n	n	n
Cc1ccc(S(=O)(=O)N2CCC(C(=O)NNC(=O)c3ccncc3)CC2)cc1	n	n	n	n	n	n
CCC(=O)Oc1c(Sc2ccc(Cl)cc2)c(C)nn1-c1ccccc1	x	x	0.52µM	x	u	x
CCCCN1C(=O)C(O)(CC(=O)c2ccc(C(C)(C)C)cc2)c2ccccc21 (configuration not stated)	x	x	15µM	x	21µM	x
Cc1ccc(CNC(=O)c2ccc(N3CCC4(CC3)CC(c3ccccc3)=NO4)c(NC(=O)c3ccccc3)c2)cc1	n	n	n	n	n	n
Cc1ccc([N+](=O)[O-])cc1N/C=C1\CCc2ccccc2C1=O	n	n	u	n	20.6µM	n
C=C(C)Cn1c(=O)c2c(nc3n2CCN3c2cccc(Cl)c2C)n(C)c1=O	n	n	u	u	u	n
SMILES	HT1080NT lethal	HT1080 IDH1KD tx	DT40 TDP1 no CPT	KB-V1 cytotox	DT40 TDP1 CPT	KB-3-1 tox
Cn1c(CC(=O)NNC(=O)c2ccc(F)cc2Cl)nc2ccccc21	n	n	u	n	16µM	n
COc1cc(/C=N/Nc2nc(Nc3ccc(C)cc3)nc(-n3nc(C)cc3C)n2)cc(OC)c1OC	4.47µM	2.82µM	2.91µM	u	4.61µM	n
CCOc1ccc(CCNC(=O)CN2C(=O)COc3ccc(S(=O)(=O)N4CCOCC4)cc32)cc1	n	n	n	n	n	n
COc1ccc(CNc2ncc(-c3ccccc3)n2C)c(OC)c1OC	n	n	15µM	n	u	n
Cc1ccc(S(=O)(=O)N2CCOCC2)cc1C(=O)OCC(=O)NCCc1ccc(F)cc1	n	n	n	n	n	n
COc1ccc(N2CCN(C(c3nnnn3C3CCCC3)C(C)C)CC2)cc1 (configuration not stated)	n	n	18µM	n	21µM	n
Cc1cc(C)n2c(Nc3c(C)cccc3C)c(CC(C)C)nc2n1	n	u	23µM	n	u	n
CC/C(=N\NC(=S)Nc1cccc(C)c1)c1ccccc1	n	n	5.2µM	n	13µM	n
O=C(CCCC(=O)NN=Cc1ccccc1Cl)NN=Cc1ccccc1Cl	n	n	16µM	n	16µM	n
CCc1ccc(S(=O)(=O)c2nnn3c2nc(Nc2cc(OC)cc(OC)c2)c2cc(Cl)ccc23)cc1	x	x	n	u	u	n
CC(=O)c1ccc(NC(=O)CCc2nc3sc4c(c3c(=O)[nH]2)CCCC4)cc1	n	n	u	u	u	n
Cc1ccc(N2C(=O)N3[C@H](c4ccc(Br)cc4)[C@@H]4C(=O)N(C(C)(C)C)C(=O)[C@@H]4[C@]3(C)C2=O)cc1	n	n	n	n	u	n
COc1ccc(NC(=O)CSc2nc3ccccc3nc2N2CCCC2)c(OC)c1	n	n	u	n	u	n
CC1CC(C)CN(CC(=O)N2CCCc3c2c(=O)oc2ccc(OCc4ccccc4)cc32)C1 (configuration not stated)	u	u	12µM	n	21µM	u
COc1cc2c(cc1NC(=O)COc1ccc(Br)c(C)c1)oc1ccccc12	x	x	n	n	n	n
Cc1cc(-c2nn(-c3ccccc3)cc2/C=C2\SC(N)=NC2=O)ccc1OC(C)C	n	n	u	16.4µM	u	u
Cc1cccc(N2CCN(C(=O)C3CCCN(S(=O)(=O)c4cccc5nsnc45)C3)CC2)c1C (configuration not stated)	x	x	18µM	n	n	n
CCOC(=O)N1CCN(C(=O)c2cc(-c3ccc(F)cc3)[nH]c2C)CC1	n	n	21µM	n	u	n
